Consider 43 sequences from publication PMC7819943, “Rice protein-binding microarrays: a tool to detect cis-acting elements near promoter regions in rice”.

Whole data set: some 68,000 sequences, median “fluorescence intensity (a.u.)” near 9,100, cut for the highest 2% near 16,000. This is one part of a sample in which the highest values are shown more often than they occur.

The target of this assay is OsWRKY34 (Oryza sativa, UniProt Q0JBA9 1-250). Kind of assay: protein-binding microarray (RPBM); PBS, 2% BSA, 51.3 ng/ul salmon testes DNA, 50 uM zinc acetate, 200 nM TF, 25 C, 1 h; high values mean tight binding. As to conditions: protein: recombinant; tags: N-terminal polyhistidine and DsRed monomer fusion (pET32a); label: CyDye5-dUTP incorporated in the synthesized complementary strand; 3' TTTTT single-stranded linker to array surface; dsDNA, one strand shown. The procedure, abridged: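 The binding signal is fluorescence intensity per array feature (arbitrary units). Readings came from an Axon 4000B scanner after a washed, 2% BSA-blocked, double-stranded custom Agilent array had been incubated for 1 h at 25 °C with 200 nM protein and 50 µM zinc acetate. The protein was a Ni–NTA-purified transcription factor fused N-terminally to polyhistidine and DsRed, expressed in E. coli BL21-CodonPlus.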
Chain of OsWRKY34 (Q0JBA9 entry or part of it): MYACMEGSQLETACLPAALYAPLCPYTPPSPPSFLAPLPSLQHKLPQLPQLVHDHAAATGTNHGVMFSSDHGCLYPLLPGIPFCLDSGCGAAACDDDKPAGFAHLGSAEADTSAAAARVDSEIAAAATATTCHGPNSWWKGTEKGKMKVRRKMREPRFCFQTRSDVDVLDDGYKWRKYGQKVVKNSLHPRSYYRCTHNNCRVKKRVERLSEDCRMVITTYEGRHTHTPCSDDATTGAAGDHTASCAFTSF
“AATAGATGACGCCGTTGATTTTTTCTCACATGTTTGACCACGGAGTCACCTAGTGCAG”: the binding signal is 11700 fluorescence intensity (a.u.). With “GTCAAACATGTGCTAAAAAGTCAACAGTGTCAAACATTTCCGGAGTCACCTAGTGCAG” the figure was 9540 fluorescence intensity (a.u.). Next, “ACGGCCAGGCAAGCAAGCAAACGCCGCGGCTACCAATACCCGGAGTCACCTAGTGCAG”: 39600 fluorescence intensity (a.u.). Regarding “ACCACCGCCGCGGCGGCGTCGCCCACGCCGTGCCGCCCCGCGGAGTCACCTAGTGCAG”, the binding signal is 8160 fluorescence intensity (a.u.). Next, “CCAATTTCTCTCTCCACATCTCTCTGTGTTTCTTTTATTTCGGAGTCACCTAGTGCAG”: 9680 fluorescence intensity (a.u.); “GACTGATTTGTTTTTTTTTTCTCCCGGTTTTTTCGACGGACGGAGTCACCTAGTGCAG”: 9270 fluorescence intensity (a.u.); “TCATTATGGTGTTTCTTAATTGCTTTTTTCTTTTTATTATCGGAGTCACCTAGTGCAG”: 8300 fluorescence intensity (a.u.). As to “GTCGCCATCTTCCCATCCCCGCGCCGCCGTCCACCATGAGCGGAGTCACCTAGTGCAG”, the binding signal is 17200 fluorescence intensity (a.u.). As to “ACACCTTCAATCGCTCTCTCATGAATTAACCGAACAAGACCGGAGTCACCTAGTGCAG”, the binding signal is 9340 fluorescence intensity (a.u.).

With “TTGGGAGGGTTTTTCACGTTAAATCTCGTGTCTTCTGTAACGGAGTCACCTAGTGCAG”, the binding signal was 29500 fluorescence intensity (a.u.). With “GTCCTTAAATATTTGACGTCGTTGACTTTTTTTAAAATATCGGAGTCACCTAGTGCAG” the figure was 20900 fluorescence intensity (a.u.); with “CAGGATTGCTTGGAGATTCGTGCGGGGACGCGCGGGGTGACGGAGTCACCTAGTGCAG”, 9720 fluorescence intensity (a.u.). With “CCTTCACCTCCTTGCAAGTTCCATTCTTTCATCTCGCTTCCGGAGTCACCTAGTGCAG” the figure was 16500 fluorescence intensity (a.u.). As for “GAGTGACATTTGGGGTGGTTTTTGCAATTTTCTCTAAATTCGGAGTCACCTAGTGCAG”, the binding signal was 13000 fluorescence intensity (a.u.). Next, “ATCAAGCCGAATAGTGCTGACATCTTCATTCTGGTTTTTTCGGAGTCACCTAGTGCAG”: 9510 fluorescence intensity (a.u.); “CTTCGTTCGTTGGATTCGCTCTCGCGCGCCGCCGCCGCCGCGGAGTCACCTAGTGCAG”: 11200 fluorescence intensity (a.u.); “GAGATAGATGGGCCTGAAATGCGCCGATGGTCAGGCCTGCCGGAGTCACCTAGTGCAG”: 8190 fluorescence intensity (a.u.). Next, “GAGGGATGTCTTATATCTAGTTTTGTGGTTGGAGGATGATCGGAGTCACCTAGTGCAG”: 8770 fluorescence intensity (a.u.).

For the sequence “TCTTTGTTTCCCGCGTTTTGTTGGGGATTCGATTTTCGGGCGGAGTCACCTAGTGCAG”, the binding signal was 11100 fluorescence intensity (a.u.). Next, “GTGTTCATTGCTAGTTGCATTGTGGTTTTCTAGTTAATTACGGAGTCACCTAGTGCAG”: 9000 fluorescence intensity (a.u.); “GTCGTTCGCTCTTTTATCCTTTTCGGACAATTTCACTTTCCGGAGTCACCTAGTGCAG”: 19200 fluorescence intensity (a.u.). With “TGGATTTAGGATGTTACTTTGATTTGGGGATTTGGGGTTTCGGAGTCACCTAGTGCAG” the figure was 17200 fluorescence intensity (a.u.); with “GGGGTGGTTTTGGCTGAGCTGCTTGTGTCCTCTTCTTGCTCGGAGTCACCTAGTGCAG”, 18400 fluorescence intensity (a.u.). Next, “GCATCGTGGGGTGTGGGTGGCGGTTTTGGAGGGGAGAGGTCGGAGTCACCTAGTGCAG”: 23200 fluorescence intensity (a.u.).

Consider “GAATTTTTTTTTCGTTTTTTTCAATTCGTTATTCTTTTCTCGGAGTCACCTAGTGCAG”, for which the binding signal is 12300 fluorescence intensity (a.u.).

For “TTTGTTGGTTGGTTTGACCCTTCCTAATCCTACCTTTGGTCGGAGTCACCTAGTGCAG”, the binding signal was 8160 fluorescence intensity (a.u.). As to “CGTTCATTCCGCATCCAATGGCAGCACTGGTTCCTAGCTTCGGAGTCACCTAGTGCAG”, the binding signal was 8110 fluorescence intensity (a.u.). With “TCTCGTTTCGTTCGTGTATCATGTTTTTTTTTGGGTCGCTCGGAGTCACCTAGTGCAG” the figure was 8730 fluorescence intensity (a.u.); with “CTACCTCTATATTTTAATTTTAATGTATGACGTCGTTGACCGGAGTCACCTAGTGCAG”, 11100 fluorescence intensity (a.u.); with “ACGACAAGAACCACCTCTCTCTCTCTCTCTCACTGTCCACCGGAGTCACCTAGTGCAG”, 9040 fluorescence intensity (a.u.). Turning to “GCTTGGATTTTTTTTGTTGCTTTTGGTTGTTGTGATCCCTCGGAGTCACCTAGTGCAG”, the binding signal is 11800 fluorescence intensity (a.u.). “TTTTGAGTTTTTGTGTGAACTGTTTGACCACTCGTCTTATCGGAGTCACCTAGTGCAG”: the binding signal is 8250 fluorescence intensity (a.u.). With “AGGGATGGTTGGACTTATTTCTTTCGCGTTTTCCTTGGGTCGGAGTCACCTAGTGCAG” the figure was 10900 fluorescence intensity (a.u.); with “GGCCCACCGTCGCACTCGCGCCTTCCGCTGCTCCGTTGCCCGGAGTCACCTAGTGCAG”, 8880 fluorescence intensity (a.u.). Next, “TTAACCTCTCTCTTAATTTCAGTTTGTTTGTTCGTTCGTTCGGAGTCACCTAGTGCAG”: 9010 fluorescence intensity (a.u.); “CTGTTGGTCAATCGCCGAACTTACCGCCGCGCCGGCCATGCGGAGTCACCTAGTGCAG”: 9410 fluorescence intensity (a.u.); “CATTTAGTTTGGGATGGGGTGGTTGATCCGATTTTTTCTGCGGAGTCACCTAGTGCAG”: 14700 fluorescence intensity (a.u.). In the case of “ATGGCGTTTGGGTTTGGCTCGGGTTGATCTGGATAAGGGACGGAGTCACCTAGTGCAG”, the binding signal is 9020 fluorescence intensity (a.u.). On to “GGGTTCTTGGCTACTGGGGCTGTCTCTCTATCTTTCTTGACGGAGTCACCTAGTGCAG”, for which the binding signal was 21600 fluorescence intensity (a.u.).

With “AAAAAGTCAACGGCGTCAAACATATTGAAACGGAGGGAGTCGGAGTCACCTAGTGCAG”, the binding signal is 8240 fluorescence intensity (a.u.). Next, “TATGATATGTGTGCCTCAGTTGTTGTGCTTGCTGATGTGTCGGAGTCACCTAGTGCAG”: 9730 fluorescence intensity (a.u.); “TCCCTAAATGTTTAACGTCGTTGACTTTTTAAAATATGTTCGGAGTCACCTAGTGCAG”: 21000 fluorescence intensity (a.u.). For the sequence “TAGGCTGTATTCTTATCCACTCATGCAGTGCTCTGATAGGCGGAGTCACCTAGTGCAG”, the binding signal was 11000 fluorescence intensity (a.u.).
